To fix the notation:
B1: VH:VL chains; a variant is named by its letters at X, in order (parent)
chain 1: QVQLVQSGAEVKKPGASVKVSCKASGYTFTDYXMHWVRQAPGQGLEWMGXVNPNXXXTTYNQKFEGRVTMTTDTSTSTAYMELRSLRSDDTAVYYCARXNXLDXWGQGTTVTVSS
chain 2: DIQMTQSPSSLSASVGDRVTITCSVSSSVSSIYLHWYQQKPGKAPKLLIYSTSNLASGVPSRFSGSGSGTDFTLTISSLQPEDFATYYCQVYSGYPLTFGGGTKVEIK

The list shows a part of the results. No count for the full screen is at hand.

We go through 66 variants from the emibetuzumab library of Makowski et al. (2022).

In the experiment the parent is B1. Description: yeast display scFab, FACS + sequencing. Particulars: with MET. The method, boiled down:
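A yeast surface library of scFab variants carrying heavy-chain CDR mutations went through two magnetic enrichment rounds on Protein A beads coated with HGFR-Fc, then FACS. For sorting, cells were labelled for 3 h at room temperature with 1 nM HGFR-Fc and anti-Myc in PBSB containing 1% milk, and the top 50% of antigen-positive cells were gated. Input and round-3 sorted populations were deep sequenced in two replicates. A sequence was called an antigen binder if it appeared in both antigen-positive samples and a non-binder if it appeared only in the input.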
VTTKGDVF: the antigen binding call is on record as “no binding”.

Consider SEARSYVV, for which the antigen binding call was “no binding”. In the case of DTREGDAV it was “no binding”. Consider VKAGSDVA, for which the antigen binding call is recorded as “no binding”. In the case of VKAGSAAA it was “binds”; in that of YKAGDDGA, “no binding”; in that of VKAKGAAA, “binds”. Regarding VEAGDAAA, the antigen binding call is “no binding”. For the variant YKAGDAAA, the antigen binding call is recorded as “binds”. Regarding YKAKGAAA, the antigen binding call is on record as “binds”. On to VEGGGAAA, for which the antigen binding call is reported as “no binding”. As to DAGGGAVA, the antigen binding call is recorded as “no binding”. Take VTKETFSF: the antigen binding call is listed as “no binding”. The entry for YEGGTDGA is “no binding”; for STTRGAVA it is “no binding”; for ATTRGAVA it is “no binding”. As to VKARNDLV, the antigen binding call was “no binding”. In the case of YRGRDASF it was “binds”.

YRGRDDWF: the antigen binding call was “no binding”. The entry for YRGRDAGF is “binds”; for DAGKGSVD it is “no binding”; for STATADWV it is “no binding”. In the case of VKGRADVD it was “no binding”; in that of YRGRGVGS, “binds”.

Regarding FAGRGVGD, the antigen binding call is recorded as “no binding”. The entry for YRGRGVGD is “binds”. In the case of SAGRGVGS it was “no binding”; in that of FAGGGDGD, “no binding”. As for FRGRGDGD, the antigen binding call is on record as “binds”.

As to FRGRGVGD, the antigen binding call is “binds”. In the case of YTGEDAVA it was “no binding”. With FRGKADVD, the antigen binding call is “no binding”. In the case of FRGRGDVV it was “binds”; in that of FRGRGDGY, “binds”; in that of FRGRGDVD, “binds”. Regarding YRGRGVSS, the antigen binding call is “binds”. With DRGRGDVV, the antigen binding call is listed as “no binding”. As to DGGRGDVV, the antigen binding call was “no binding”. The entry for AATTSFVV is “no binding”; for FRGRGSVD it is “binds”. In the case of FRGRSYVD it was “no binding”.

For YRGKGVGD, the antigen binding call is recorded as “binds”. Take AATTDAGD: the antigen binding call is given as “no binding”. The entry for DGAKGDGV is “no binding”. Consider ARRRGAWY, for which the antigen binding call is “binds”. In the case of SRRRGAWY it was “binds”; in that of ARTRTAWY, “no binding”.

Regarding SKGRSDVY, the antigen binding call is listed as “no binding”. On to FRGRGALY, for which the antigen binding call was “binds”. The entry for VKGRTSVY is “no binding”. In the case of YKGRGSVY it was “binds”.

Take YRGRGSVY: the antigen binding call was “binds”. In the case of SKGRADVY it was “no binding”; in that of SKGRGAVY, “binds”.

On to YTEAADGA, for which the antigen binding call is reported as “no binding”. For the variant VRAGADWY, the antigen binding call was “no binding”. In the case of VAKKNASF it was “no binding”; in that of FRGRDYGY, “no binding”.

Regarding YKGRGFVY, the antigen binding call was “no binding”. FRTRDSGY chain 1 V68I: the antigen binding call is “no binding”.

For FKGGGAVY, the antigen binding call is listed as “no binding”. In the case of FKGRGAVY it was “binds”; in that of FRGRDSGY, “binds”; in that of YRGRGFVY, “binds”.

Consider FRGRDALY, for which the antigen binding call is on record as “binds”. For the variant FKEAGAVY, the antigen binding call was “no binding”.
